In PubChem BioAssay (Tox21) one finds Potency and max response data, which are given here for 13 compounds.

A short description of assay [1]: A CellTox Green Cytotoxicity Assay to monitor cytotoxicity in HEK293 cells - 40 hour (AID 1224871). Note: nearly all actives have a fitted effect of over 45% in size. The gist of the method: (§1)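 Read-out: fluorescence of a cell-impermeant cyanine dye staining DNA of dead cells, proportional to cytotoxicity. HEK293, 600 cells/well with reagent, compound (23 nL DMSO) added after 5 h; reads at 0, 8, 16, 24, 32, 40 h.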
A short description of assay [2]: qHTS RealTime-Glo MT Cell Viability Assay in HEK293 cells - 16 hour (AID 1224872). Note: top concentration of the series differs between compounds; nearly all actives have a fitted effect of over 50% in size. The gist of the method:
(§2)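 Nonlytic real-time viability readout: viable cells convert prosubstrate to NanoLuc substrate, giving luminescence proportional to live cell number. HEK293, 600 cells/well, compound added after 5 h, continuous culture at 37 C.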
A general note: In qHTS, concentration-response curves come from the screen itself.

Assay [3] is described as follows: qHTS RealTime-Glo MT Cell Viability Assay in HepG2 cells - 8 hour (AID 1224873). Note: nearly all actives have a fitted effect of over 55% in size. Put shortly: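 HepG2 cells mixed with RealTime-Glo MT reagents (NanoLuc plus cell-permeant prosubstrate) were seeded at 600 cells/well, incubated 5 h at 37 C/5% CO2, then pinned with compounds in DMSO; nonlytic luminescence tracked viability during 40 h treatment.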
Assay [4] in a line: qHTS RealTime-Glo MT Cell Viability Assay in HEK293 cells - 40 hour (AID 1224874). Note: nearly all actives have a fitted effect of over 50% in size. The conditions noted are these: RealTime-Glo luminescence; max response: hits give low values. Put shortly:
(§3)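 Luminescence readout at each listed time point; HEK293, 600 cells/well, RealTime-Glo MT reagent added with cells; compounds pinned (23 nL in DMSO) after 5 h at 37 C; continuous culture at 37 C.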

Assay [5] can be described thus: A CellTox Green Cytotoxicity Assay to monitor cytotoxicity in HEK293 cells - 24 hour (AID 1224875). Note: series mostly up to about 77 µM; nearly all actives have a fitted effect of over 45% in size. Put shortly: as §1
The nature of assay [6]: A CellTox Green Cytotoxicity Assay to monitor cytotoxicity in HepG2 cells - 16 hour (AID 1224876). Note: nearly all actives have a fitted effect of over 45% in size. The gist of the method: (§4)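 HepG2, 600 cells/well premixed w/ CellTox Green; 5 h settle, 37 C/5% CO2; pintool cpd add (DMSO); 37 C, 40 h; fluorescence read at 0, 8, 16, 24, 32, 40 h.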
The nature of assay [7]: qHTS RealTime-Glo MT Cell Viability Assay in HepG2 cells - 32 hour (AID 1224877). Note: nearly all actives have a fitted effect of over 55% in size. Put shortly: (§5)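 Luminescence read-out: viable HepG2 cells reduce a prosubstrate to a NanoLuc substrate, giving a signal proportional to live cell number. Reads taken at 0, 8, 16, 24, 32 and 40 h of compound exposure at 37 C.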
Assay [8] can be described thus: A CellTox Green Cytotoxicity Assay to monitor cytotoxicity in HepG2 cells - 24 hour (AID 1224878). Note: nearly all actives have a fitted effect of over 45% in size. The gist of the method:
as §4

Assay [9] in a line: A CellTox Green Cytotoxicity Assay to monitor cytotoxicity in HepG2 cells - 40 hour (AID 1224879). Note: nearly all actives have a fitted effect of over 40% in size. Note: potency is the fitted concentration of half-maximal effect. Put shortly:
as §4

Assay [10] in a line: qHTS RealTime-Glo MT Cell Viability Assay in HEK293 cells - 0 hour (AID 1224880). The gist of the method: as §3
Assay [11] can be described thus: A CellTox Green Cytotoxicity Assay to monitor cytotoxicity in HEK293 cells - 32 hour (AID 1224881). Note: nearly all actives have a fitted effect of over 40% in size. The gist of the method: as §1
Assay [12] in a line: A CellTox Green Cytotoxicity Assay to monitor cytotoxicity in HepG2 cells - 0 hour (AID 1224882). Note: nearly all actives have a fitted effect of over 35% in size. Put shortly: as §4
Assay [13] can be described thus: A CellTox Green Cytotoxicity Assay to monitor cytotoxicity in HepG2 cells - 32 hour (AID 1224883). Note: nearly all actives have a fitted effect of over 50% in size. Note: potency is the fitted concentration of half-maximal effect. Put shortly:
as §4

A short description of assay [14]: A CellTox Green Cytotoxicity Assay to monitor cytotoxicity in HEK293 cells - 8 hour (AID 1224884). Note: nearly all actives have a fitted effect of over 35% in size. The gist of the method: as §1
Assay [15] can be described thus: qHTS RealTime-Glo MT Cell Viability Assay in HepG2 cells - 16 hour (AID 1224885). Note: nearly all actives have a fitted effect of over 50% in size. The gist of the method: as §5
Assay [16] in a line: qHTS RealTime-Glo MT Cell Viability Assay in HEK293 cells - 24 hour (AID 1224886). The gist of the method: as §2
Assay [17] in a line: qHTS RealTime-Glo MT Cell Viability Assay in HEK293 cells - 8 hour (AID 1224887). Put shortly: as §3
Assay [18] can be described thus: A CellTox Green Cytotoxicity Assay to monitor cytotoxicity in HEK293 cells - 16 hour (AID 1224888). Note: nearly all actives have a fitted effect of over 35% in size. Put shortly:
as §1

Assay [19] in a line: qHTS RealTime-Glo MT Cell Viability Assay in HepG2 cells - 0 hour (AID 1224889). Note: nearly all actives have a fitted effect of over 50% in size. The gist of the method:
as §5

Assay [20] is described as follows: A CellTox Green Cytotoxicity Assay to monitor cytotoxicity in HepG2 cells - 8 hour (AID 1224890). Note: nearly all actives have a fitted effect of over 45% in size. The gist of the method: as §4

Each structure is given as a SMILES string. A number with no mark means an inactive call. Inconclusive results are not listed. Active and inactive are the calls of the source. Calls come from the whole dose curve; as a rule, active = well fitted curve in the direction sought with a large enough effect in the repeat runs; inconclusive = weak or mixed curves; inactive = no such curve, though single readings can be large; an effect the other way counts as inactive or inconclusive.
% is set by controls: 0 for no effect and ±100 for the full control effect.

As to `CCCCCC[C@@H](O)C/C=C\CCCCCCCC(=O)OC`, the Potency result in assay [1], in [2], in assay [3], in [5], in assay [6] and in [7] was “inactive” in each case. In addition, the Potency result in assay [8], in assay [9], in assay [10], in [11], in [12] and in assay [13] was “inactive” each time. The Potency entry in assay [14], in assay [15], in [16], in assay [17], in assay [18] and in assay [19] was “inactive” each time. The Potency entry in [20] was “inactive”. For the same compound, the max response in [4] was 0.122%.

For the compound `C#CCN(C)CCCOc1ccc(Cl)cc1Cl`, the Potency result in assay [1], in [2], in assay [3], in [5], in assay [6] and in assay [7] was “inactive” in each case. In addition, the Potency entry in [8], in [10], in assay [11], in assay [12], in assay [14] and in [15] was “inactive” throughout. The Potency entry in assay [16], in [18], in [19] and in assay [20] was “inactive” throughout. Also, in [4], the max response is -21.6%. The Potency in assay [9] was 6.01 µM (active); in [13] it was 19 µM (active).

As for `CCCCC(CC)COC(=O)CCCCCCCCC(=O)OCC(CC)CCCC` (stereo not given), the Potency entry in assay [1], in assay [2], in [3], in assay [5], in assay [6] and in assay [7] was “inactive” each time. For the same compound, the Potency entry in [8], in [9], in assay [10], in [11], in [12] and in assay [14] was “inactive” each time. The Potency entry in assay [15], in [16], in assay [17], in [18], in [19] and in assay [20] was “inactive” in each case. In assay [4], the max response is 1.51%.

For the compound `NCC(=O)CCC(=O)O`, the Potency entry in assay [1], in assay [2], in assay [3], in assay [5], in assay [6] and in [7] was “inactive” in each case. Moreover, the Potency entry in assay [8], in [9], in [10], in [11], in assay [12] and in assay [13] was “inactive” in each case. The Potency result in [14], in assay [15], in assay [16], in assay [18] and in [19] was “inactive” in each case. Moreover, the max response in assay [4] was 7.89%.

With `O=C1c2ccccc2S(=O)(=O)N1CCCCN1CCN(c2ncccn2)CC1`, the Potency result in assay [1], in [2], in assay [3], in [5], in [6] and in assay [7] was “inactive” each time. For the same compound, the Potency entry in [8], in assay [9], in assay [10], in assay [11], in [12] and in assay [13] was “inactive” in each case. The Potency entry in assay [14], in assay [15], in assay [16], in [17], in [18] and in [19] was “inactive” in each case. Moreover, in [20], the Potency entry was “inactive”. The max response in [4] was -0.801%.

Take `CCCCCCc1ccc(-c2ccc(C#N)cc2)cc1`: the Potency entry in assay [1], in assay [2], in [3], in [5], in assay [6] and in [7] was “inactive” throughout. Further, the Potency entry in assay [8], in assay [9], in assay [10], in assay [11], in [12] and in [13] was “inactive” in each case. Also, the Potency entry in [14], in assay [15], in assay [16], in assay [17], in [18] and in assay [19] was “inactive” each time. Also, the Potency result in [20] is “inactive”. Also, in [4], the max response is -15.1%.

As to `Cc1c(N)cccc1[N+](=O)[O-]`, the Potency result in assay [1], in assay [2], in [3], in assay [5], in assay [6] and in assay [7] was “inactive” each time. In addition, the Potency entry in assay [8], in assay [9], in [10], in [11], in assay [12] and in assay [13] was “inactive” throughout. Moreover, the Potency entry in [14], in assay [15], in [16], in assay [17], in assay [18] and in assay [19] was “inactive” in each case. For the same compound, the max response in assay [4] was -13.1%.

On to `CN1CCN(C(c2ccccc2)c2ccccc2)CC1`, for which the Potency result in [1], in [2], in [3], in assay [5], in assay [6] and in assay [7] was “inactive” in each case. For the same compound, the Potency result in [8], in [9], in assay [10], in [11], in assay [12] and in [14] was “inactive” each time. In addition, the Potency result in assay [15], in assay [16], in [17], in assay [18] and in assay [19] was “inactive” in each case. The max response in assay [4] was -1.32%.

With `CC1(c2ccccc2)OC(C(=O)O)=CC1=O` (stereo not given), the Potency entry in assay [1], in assay [2], in assay [3], in assay [5], in assay [6] and in assay [7] was “inactive” in each case. Further, the Potency entry in assay [8], in assay [9], in [10], in assay [11], in [12] and in [13] was “inactive” in each case. The Potency result in assay [14], in assay [15], in assay [16], in assay [17], in [18] and in assay [19] was “inactive” each time. The max response in assay [4] was 2.42%.

As to `CCCCCCCCCCCC(=O)OC[C@@H](O)[C@H]1OC[C@H](OCCO)[C@H]1OCCO`, the Potency result in assay [1], in assay [2], in assay [3], in assay [5], in assay [6] and in assay [7] was “inactive” throughout. Besides, the Potency result in assay [8], in [9], in [10], in assay [11], in assay [12] and in assay [13] was “inactive” throughout. Besides, the Potency result in assay [14], in assay [15], in [16], in [17], in [18] and in assay [19] was “inactive” each time. For the same compound, the Potency result in assay [20] was “inactive”. Also, the max response in [4] is -0.559%.

Regarding `Nc1ccc(S(=O)(=O)Nc2ccccc2)cc1`, the Potency entry in assay [1], in [2], in assay [3], in assay [5], in assay [6] and in assay [7] was “inactive” each time. The Potency result in assay [8], in assay [9], in assay [10], in assay [11], in assay [12] and in assay [13] was “inactive” throughout. The Potency result in assay [14], in [15], in [16], in assay [17], in assay [18] and in assay [19] was “inactive” in each case. For the same compound, in assay [20], the Potency result is “inactive”. Besides, the max response in [4] was 0.381%.

As to `CC1=CC=C(C(C)C)CC1`, the Potency result in assay [1], in assay [2], in assay [3], in assay [5], in assay [6] and in assay [7] was “inactive” throughout. For the same compound, the Potency result in assay [8], in [9], in [10], in [11], in assay [12] and in [13] was “inactive” in each case. The Potency result in assay [14], in [15], in assay [16], in assay [18], in [19] and in assay [20] was “inactive” each time. Further, the max response in [4] was 1.32%.

`CCOC(=O)C(=O)CCc1ccccc1`: the Potency entry in assay [1], in assay [2], in assay [3], in assay [5], in assay [6] and in [7] was “inactive” each time. Moreover, the Potency entry in assay [8], in [9], in [10], in [11], in [12] and in [13] was “inactive” in each case. In addition, the Potency entry in [14], in assay [15], in assay [16], in [18], in assay [19] and in assay [20] was “inactive” each time. For the same compound, in assay [4], the max response is 0.79%.
